Screening results as filed in PubChem BioAssay.
Pf growth 96h: P. falciparum growth inhibition at 96 hours. P. falciparum luciferase reporter growth, 96 h. Potency, µM (highest dose often 28.7 µM), for the others: at the highest dose activity change, negative = inhibition, hits mostly inhibitors. 320,000 tested, 6.9% active. AID 504834; note: potency is the fitted concentration of half-maximal effect; % is set by controls: 0 for no effect and ±100 for the full control effect
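P. falciparum expressing integrated firefly luciferase grown in erythrocytes (2% hematocrit, 0.05% parasitemia final) with compounds for 96 hours at 37 C, 5% CO2. Growth inhibition read as loss of luminescence after adding luciferase detection reagent.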
Shiga toxin inh: Shiga toxin inhibition; Vero cells, Shiga toxin protein synthesis inhibition reporter; 290,000 tested, 9.2% active; AID 2315; inhibition, % at 38.7 µM; in the data active = inhibition mostly above about 28%, no sharp cut-off; inactive = mostly below about 43%; note: 0% is about no effect
NS1 inh: influenza NS1 inhibition; Potency, µM (titrated, usually from 46.1 µM), for inactives: top-dose activity, positive = more growth; 270,000 tested, 0.4% active; AID 2326; calls by dose curve; note: potency is the fitted concentration of half-maximal effect; actives are rising curves; nearly all actives have a fitted effect of over 50% in size
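Growth recovery, yeast-based: influenza A NS1 expressed in S. cerevisiae causes slow growth, and suppressors are detected by OD600. The parent strain without NS1 is used as positive control.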
Pf growth 48h: P. falciparum growth inhibition at 48 hours (one generation). P. falciparum luciferase growth in erythrocytes, 48 h. Potency, µM (top dose mostly 28.7 µM), without a hit: at the top dose activity change, negative = inhibition, usual class: inhibitors. 310,000 tested, 5.9% active; note: potency is the fitted concentration of half-maximal effect; % is set by controls: 0 for no effect and ±100 for the full control effect
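Parasite viability was followed by luminescence of a genomically integrated firefly luciferase. Cultures held 0.1% parasitemia at 2% hematocrit (final), incubated under 5% CO2 at 37 C.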
CHX counter: counter-screen for Shiga toxin inhibitors: cycloheximide protein synthesis inhibition | cell reporter, cycloheximide protein synthesis inhibition counterscreen | max response, % | 300,000 tested, 12% active | AID 2314; in the data active = max response mostly above about 13%, no sharp cut-off; inactive = mostly below about 14%; note: read at 38.3 µM for the half of the compounds with a filed dose; 0% is about no effect
Giardia FBPA inh: blocks Giardia fructose-bisphosphate aldolase activity; purified Giardia FBPA; Potency, µM (highest dose often 59.6 µM), without a hit: at the top dose activity, negative = inhibition, hits mostly inhibitors; 290,000 tested, 0.71% active; AID 2451; note: potency is the fitted concentration of half-maximal effect; % is set by controls: 0 for no effect and ±100 for the full control effect; nearly all actives have a fitted effect of over 55% in size
Target sequence (A8B2U2 whole entry, looked up): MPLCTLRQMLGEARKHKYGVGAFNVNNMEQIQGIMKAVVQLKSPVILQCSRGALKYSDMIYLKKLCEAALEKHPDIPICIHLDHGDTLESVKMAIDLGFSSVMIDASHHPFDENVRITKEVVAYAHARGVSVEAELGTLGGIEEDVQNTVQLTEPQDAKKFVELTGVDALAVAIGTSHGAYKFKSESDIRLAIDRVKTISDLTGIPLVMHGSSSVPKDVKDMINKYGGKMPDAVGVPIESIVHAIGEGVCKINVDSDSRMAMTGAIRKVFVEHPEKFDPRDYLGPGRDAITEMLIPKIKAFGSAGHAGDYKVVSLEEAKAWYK
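Giardia FBPA (40 nM reagent) was preincubated 10 min at RT with compound (up to 57.5 uM final), then substrate plus GAPDH/TPI/NAD/arsenate coupling system with diaphorase/resazurin was added; resorufin fluorescence (525/598 nm) was read after 20 min.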
An asterisk follows results filed as active; u = inconclusive; x = no result given; [ ] = another dose, or the depositor's remark. A selection: hits, their analogues and other compounds. The true share with any hit is near 21%. Unless noted, calls come from the whole dose curve; as a rule, active = well fitted curve in the direction sought with a large enough effect; inconclusive = small, poorly fitted or top-dose-only effect, or another doubt; inactive = no such curve, though single readings can be large; an effect the other way counts as inactive or inconclusive.

SMILES	Pf growth 96h	Shiga toxin inh	NS1 inh	Pf growth 48h	CHX counter	Giardia FBPA inh
O=C(COc1ncnc2ccc(Br)cc12)NCc1ccco1	65.1%	-4.2	-5.3%	0.4%	-3.1	4.9%
C=CCOc1c(Br)cc(CNc2ccc3[nH]c(=O)[nH]c3c2)cc1OCC	10.4µM*	24.8	6.0%	2.1%	-0.5	-6.6%
CN(C)c1ccc(/C=C/C=C2/SC(=S)N(c3ccccc3)C2=O)cc1	9.4%	88.2*	x	118.5%	33.1*	-8.7%
CC(C)(C)OC(=O)N[C@@H](CCCCNC(=O)OCc1ccccc1)c1nnc([C@H](CCCCNC(=O)OCc2ccccc2)NC(=O)OC(C)(C)C)o1	2.62µM*	-2.2	-33.3%	u	-1.7	2.5%
CCOc1ccccc1NC(=O)/C(C#N)=C/c1cccnc1	13.1µM*	12.5	-4.1%	-22.6%	-1.7	-0.4%
O=C(Nc1ccc(-c2nc3ccccc3[nH]2)cc1)c1ccc2c(c1)OCO2	5.22µM*	20.6	17.9%	9.28µM*	28.3*	x
COc1ccc(CCC(=O)N2CCCC(Nc3ccc(C)c(C)c3)C2)cc1OC (stereo not given)	u	-7.0	0.3%	-26.0%	23.0*	-2.8%
COc1ccc(C(=O)Nc2ccc(C(=O)Nc3cccnc3)cc2)cc1	-5.6%	x	3.8%	58.9%	-1.5	6.2%
CN(C)CCN(C(=O)c1ccc2c(c1)CCCC2)c1nc2c(F)cccc2s1	-25.3%	62.0	-10.5%	6.7%	56.3*	u
CC(C)NC(=S)N/N=C/c1ccc2c(c1)OCCO2	21.2%	53.3*	3.1%	16.0%	48.6*	-7.8%
CCc1ccc2nc(NC3=NCN(CCOC)CN3)nc(C)c2c1	x	x	6.7%	x	x	x
COc1ccc(-c2cn(CCO)nc2-c2ccc(OC)cc2)cc1	9.9%	-3.5	0.1%	1.0%	-1.8	1.6%
O=C(OCc1nc2ccccc2[nH]1)C12CC3CC(CC(C3)C1)C2	u	-6.7	-82.5%	u	-2.5	4.5%
Cc1ccc(C(=O)Nc2cccc(C(=O)NC3CCCC3)c2)cc1	-11.2%	25.9	10.2%	56.1%	12.8	x
Cc1cc(=O)cc(C)n1-c1ccccc1Br	u	1.1	2.0%	9.5%	-2.4	2.0%
CCOC(=O)CC1COCCN1C(=O)c1ccc2oc(Cc3ccccc3)nc2c1 (stereo not given)	3.6%	62.1*	0.2%	-19.6%	48.2*	1.2%
O=C(O)[C@H]1O[C@@H](Oc2ccc3ccc(=O)oc3c2)[C@H](O)[C@@H](O)[C@@H]1O	x	-1.5	x	x	-3.7	2.7%
Cc1ccc(-c2nnc(-c3cccnc3)o2)cc1	108.3%	81.2*	-13.7%	128.2%	36.2*	8.3%
CC(=O)Nc1ccc(SCC(=O)OCC(=O)NC(=O)NCc2ccco2)cc1	9.28µM*	32.5	-1.9%	-2.6%	2.5	-6.1%
CCS(=O)(=O)Nc1ccc(NC(C)=O)cc1	15.6%	4.8	-9.4%	x	0.6	0.3%
NC(=O)/C(=C/c1ccc2c(c1)OCO2)NC(=O)c1ccco1	23.4%	-4.9	6.5%	-4.6%	7.9	-4.6%
O=C(NC(=S)Nc1nc(-c2ccc(Br)cc2)cs1)c1ccco1	4.4%	25.5	x	29.1%	0.7	-9.2%
Nc1cc(=O)[nH]c(SCc2cccc3ccccc23)n1	38.9%	-11.7	-2.2%	u	6.8	-11.2%
Cc1cccc2cc(C(c3nnnn3C(C)(C)C)N3CCN(C(=O)c4ccco4)CC3)c(=O)[nH]c12 (stereo not given)	-24.9%	-1.7	-19.0%	3.29µM*	-1.9	-1.5%
Cc1ccc(OCC(=O)N/N=C\c2ccc(C)o2)c(C)c1	46.2%	-12.1	x	6.6%	5.5	0.2%
SMILES	Pf growth 96h	Shiga toxin inh	NS1 inh	Pf growth 48h	CHX counter	Giardia FBPA inh
CCN(c1ccccc1)S(=O)(=O)c1csc(C(N)=O)c1	2.4%	-8.6	-8.9%	-23.5%	-2.1	0.1%
C=C(C)Cn1c(=O)c2c(nc3n2CCN3c2cccc(Cl)c2C)n(C)c1=O	u	-11.9	-7.1%	9.28µM*	-3.8	0.5%
CNc1nc(Nc2ccc(Br)cc2)nc(N)c1[N+](=O)[O-]	56.2%	50.9*	20.5%	62.5%	23.7*	4.0%
CC(=O)c1cccc(NC(=O)c2cnn3ccccc23)c1	u	59.1*	-21.1%	x	89.3*	-4.8%
COc1ccc(NC(=S)Nc2ccccc2)cn1	15.3%	3.9	-4.9%	-10.3%	-1.9	-4.9%
COc1ccc(-c2cc(C(=O)Nc3c(C)n(C)n(-c4ccccc4)c3=O)c3ccccc3n2)c(OC)c1	14.7µM*	5.7	0.0%	11.7µM*	-2.4	x
CCc1noc(N)c1C(=O)Nc1ccc(F)c(Cl)c1	62.6%	-11.7	6.9%	0.0%	6.0	-0.1%
CCC(C)(C)NC(=O)C(c1ccco1)N(C(=O)Cn1nnc2ccccc21)c1ccc2c(c1)OCO2 (stereo not given)	7.38µM*	-7.5	-7.1%	u	4.9	-2.8%
COc1ncc2nc(-c3cc(F)cc(F)c3)c(=O)n(Cc3cccs3)c2n1	x	x	x	x	x	-18.2%
COc1cc(/C=C/C(=O)OCC(=O)Nc2ccc(S(=O)(=O)N3CCCC3)cc2)ccc1O	9.28µM*	16.4	14.8%	u	-2.0	-11.1%
CCOc1ccc(CNC(=O)CN2C(=O)CSc3ccc(S(=O)(=O)N4CCOCC4)cc32)cc1OC	u	-3.9	-19.2%	13.3%	-2.8	17.9%
COc1ccc(OC)c(C(C(=O)NCc2ccco2)N(C(=O)Cn2nnc3ccccc32)C2CC2)c1 (stereo not given)	u	-21.4	1.4%	u	-3.7	1.6%
O=C(O)CC1(CC(=O)Nc2ccc(C(F)(F)F)cc2)CCCC1	34.8%	-3.8	5.7%	u	-2.9	5.7%
Cc1cccc(-c2cc(C(=O)Nc3ccc4c(c3)OCCO4)c3ccccc3n2)c1	11.7µM*	96.2*	12.9%	u	31.6*	-3.9%
O=C(NNC(=O)c1cccc(Br)c1)Nc1ccc(Cl)cc1	-3.8%	-8.9	6.5%	7.2%	-4.1	4.2%
CCN(CC)c1ccc(/C=N/NC(=S)NCc2ccccc2)c(O)c1	u	-6.5	17.4%	0.0%	-5.5	-19.0%
COc1ccc(-c2[nH]ncc2CN(C)Cc2ccccn2)c(OC)c1	13.1µM*	21.2	5.2%	0.0%	1.4	u
Cc1[nH]c2ccc(C(=O)NCCCN3CCOCC3)cc2c1C	u	-6.2	24.4%	13.4%	1.9	x
CCN(CC)c1ccc(C(=O)OCC(=O)NC2CCCCC2C)cc1 (stereo not given)	-2.2%	-3.6	6.4%	x	-2.3	5.6%
